Screens as filed in PubChem.
The list is not random: actives were taken first. Their share in the collection is about 1.4%.
VHR inh abs – blocks human VHR1 dual specificity phosphatase. AID 1654. P51452. inhibition, % at 13.3 µM. recombinant VHR phosphatase, pNPP absorbance. hit rate 0.52% among 290,000; in the data active = inhibition above about 50%
Target sequence (P51452 whole entry, looked up): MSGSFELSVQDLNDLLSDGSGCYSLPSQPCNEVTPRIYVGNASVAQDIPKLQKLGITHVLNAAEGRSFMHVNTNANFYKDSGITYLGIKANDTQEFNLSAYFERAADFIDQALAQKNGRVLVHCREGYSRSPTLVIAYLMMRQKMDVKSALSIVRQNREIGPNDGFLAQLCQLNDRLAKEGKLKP
BJeLR viability – BJeLR cell viability loss; hit rate 0.17% among 300,000; inhibition, % (concentration not given with the values); BJeLR (HRASV12) viability, CellTiter-Glo ATP luminescence, 48 h; AID 1554; in the data active = inhibition above about 50%
MazEF act – activators of E. coli MazEF toxin-antitoxin RNase. FAM/BHQ RNA-DNA oligo cleavage fluorescence, 5 h. activation, % at 20 µM. hit rate 0.32% among 350,000. AID 504720; in the data active = activation above about 50%
Target sequence (P0AE70 whole entry, looked up): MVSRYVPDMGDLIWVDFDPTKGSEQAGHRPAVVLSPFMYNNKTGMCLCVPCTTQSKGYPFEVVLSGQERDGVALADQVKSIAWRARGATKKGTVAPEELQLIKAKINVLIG
CCHF vOTU inh – CCHFV vOTU protease inhibition | Pep-AMC fluorescence | hit rate 0.55% among 370,000 | AID 651958 | inhibition, % at 11.5 µM; in the data active = inhibition above about 30%; note: 0% = vehicle wells with enzyme and 100% = no enzyme wells
3CLpro inhibitor – SARS-CoV 3CLpro protease inhibition | inhibition, % at 6 µM | recombinant SARS-CoV 3CLpro, quenched FRET peptide cleavage | hit rate 0.14% among 290,000 | AID 1706 | P0C6X7; in the data active = inhibition above about 12%
Starred values were filed as active, the others as inactive; / = not tested or not shown.

SMILES	VHR inh abs	BJeLR viability	MazEF act	CCHF vOTU inh	3CLpro inhibitor
COC(=O)CCC1NC(=O)C(Cc2c[nH]c3ccccc23)NC(=O)C2CC(=O)OC(C)C(NC(=O)C(C)NC(=O)C3CCCN3C(=O)C3CCCN3C(=O)C(C)NC(C)=O)C(=O)NC(CC(C)C)C(=O)NC(CCCCNC(=O)CCC(C(=O)NC(Cc3ccc(O)cc3)C(=O)O)NC1=O)C(=O)NC(Cc1c[nH]c3ccccc13)C(=O)N1CCCC1C(=O)NC(CO)C(=O)N2 (stereo not drawn)	/	/	/	9	/
CCOC(=O)c1sc(N2N=C(C)C(N=Nc3cccc(C)c3)C2=O)nc1C (stereo not drawn)	55*	-2	4	3	-1
CCCCCC(=O)N1C[C@H](O)[C@@H](n2cc(-c3ccc(F)cc3)nn2)C[C@@H]1c1ccc(Cl)cc1	/	/	-1	5	/
COc1ccc(CNC(=O)Cn2nc(C(F)(F)F)c3c2CCC3)cc1	18	-5	4	9	-2
C=CC[C@H](CC(=O)N(CCO)Cc1ccccc1)C(=O)NCCOC(=O)[C@H](CC=C)CC(=O)OC(C)(C)C	/	/	11	-1	/
COCCCNC(=O)c1oc(=O)c2ccccc2c1-c1ccc(C)cc1	/	/	/	-4	/
N#Cc1c(NC(=O)/C=C/c2ccco2)sc2c1CCCC2	14	56*	-4	10	3
O=c1[nH]ncc2c3ccccc3n(Cc3ccccc3)c12	19	2	17	12	3
CCCN(CCC)c1nc(N)c(C#N)c(CC#N)c1C#N	2	-2	134*	/	-1
COC(=O)C[C@@H]1CC[C@H]2[C@@H](COc3ccc(NC(=O)Nc4ccccc4Cl)cc3C(=O)N2C)O1	/	/	/	-3	/
COc1ccc(N(C(C)C(=O)N/N=C/c2ccc(OC)c(OC)c2)S(C)(=O)=O)cc1 (stereo not drawn)	-13	0	7	9	3
CCOC(=O)[C@]12CCCC=C1N(CCCOC)C(=O)[C@@H]2CC(=O)NCc1ccccc1	/	/	/	-3	/
Nc1cc(N)nc(SCC(=O)Nc2ccc3c(c2)OCCCO3)n1	-8	-2	5	-11	-1
Nc1cc(N)nc(SCC(=O)Nc2ccc3c(c2)OCO3)n1	53*	1	6	8	-5
C[N+]1(C)[C@H]2CC[C@H]1CC(OC(=O)C(O)c1ccccc1)C2 (stereo partly drawn)	/	/	/	-7	/
OCCN(Cc1nc(-c2ccc3c(c2)OCO3)no1)Cc1cccs1	58*	10	1	-7	2
CC(=O)Nc1ccc(NC(=O)CCN2C(=O)c3ccccc3C2=O)cc1	10	3	-2	10	3
O=C(Nc1nc2ccccc2[nH]1)c1ccccc1F	26	85*	-33	-22	7
CCN(CC)C(=O)c1ccc(NC(=O)Nc2ccccc2F)cc1	17	55*	10	6	2
NC(=O)c1ccc(NC(=O)CSc2nnc(-c3ccccc3)n2-c2ccccc2)cc1	/	/	/	1	/
CCOc1ccc(CCNC(=O)Cn2ccc3cc(S(=O)(=O)N4CCCC4)ccc32)cc1	53*	5	0	2	1
O=C(OC1CC2CCC(C1)[N+]21CCCC1)C(O)(c1ccccc1)c1ccccc1 (stereo not drawn)	/	/	/	10	/
CCOC(=O)c1csc(NC(=O)C2CCCN(S(=O)(=O)c3ccc([N+](=O)[O-])cc3)C2)n1 (stereo not drawn)	/	/	/	1	/
Cc1ccc(C(=O)OCC(=O)Nc2c(C)n(C)n(-c3ccccc3)c2=O)cc1[N+](=O)[O-]	14	1	50*	11	0
CNc1nc(-c2ccccc2)cc(C(F)(F)F)c1C#N	17	4	400*	3	-7
SMILES	VHR inh abs	BJeLR viability	MazEF act	CCHF vOTU inh	3CLpro inhibitor
CCC(C(=O)NC1CCCC1)N(C(=O)Cn1nnc(-c2ccc(C)o2)n1)c1ccc(F)cc1 (stereo not drawn)	53*	-9	-3	-3	-3
C[C@H]1COc2cccc(N3CCCC3)c2S(=O)(=O)N1C	/	/	/	2	/
CC(=O)N1CCc2c(sc(NC(=O)Cc3ccc(C)cc3C)c2C#N)C1	58*	9	-6	10	-5
COc1cc([C@H]2c3[nH]c4ccccc4c3C[C@H]3C(=O)N4[C@@H](c5cc(OC)c(OC)c(OC)c5)c5[nH]c6ccccc6c5C[C@H]4C(=O)N23)cc(OC)c1OC	-11	83*	-4	/	-1
CCCCn1c2nc3ccccc3nc2c2c(=N)oc(C)nc21	30	/	3	-47	/
Cc1c(C(=O)O)sc2nc(-c3cccs3)cc(C(F)(F)F)c12	26	-7	-11	-33	3
COC(=O)c1cccc(Cn2ccc3ccc(-c4ccc5ccn(C(=O)C6CC6)c5c4)cc32)c1	/	/	/	6	/
Cc1cc(C)n(CC(=O)N2CCCC(C(=O)c3cccc(OC(C)C)c3)C2)n1 (stereo not drawn)	52*	-8	-1	2	4
Cc1ccc(-n2c(SCC(=O)Nc3ccccc3-c3ccccc3)nnc2-c2ccccn2)cc1	/	/	/	2	/
COc1ccc(C(=O)N2CCCC2(C)C(=O)O)cc1C(F)(F)F (stereo not drawn)	/	/	/	9	/
COc1ccc(CN=Cc2c(C(=O)O)[nH]c3ccccc23)cc1	38	3	4	0	4
O=S(=O)(c1ccc(F)cc1)c1snnc1-c1ccccc1	-3	61*	-2	3	1
COCCN1C(=O)C2=C(C1=O)C1N(C)c3ccccc3[C@@]13C[C@@H](CO)N(S(=O)(=O)c1ccc(OC)cc1)C3=N2 (stereo partly drawn)	/	/	/	-3	/
CCCc1cn(-c2ccc3c(c2)[C@@]2(CC(=O)N(C)C2c2ccccc2)C(=O)N3CC(C)C)nn1 (stereo partly drawn)	/	/	/	1	/
C[C@H]1C2CC(OC(=O)Nc3ccc(C(F)(F)F)cc3)C(C2)[C@H]2CCCCN21 (stereo partly drawn)	/	/	/	-3	/
CCOc1ccccc1NCc1cc(=O)oc2cc(C)c(O)cc12	55*	0	9	-6	-1
CCN(CC)S(=O)(=O)c1ccc(Cl)c(NC(=O)c2cc(Cl)ccc2Cl)c1	-4	2	54*	-6	2
CC1CCCN(c2ccc([N+](=O)[O-])cc2C(=O)c2ccccc2)C1 (stereo not drawn)	7	58*	0	10	2
CCCN1CCN(C(=O)c2oc3c(Cl)cccc3c2C)CC1	56*	14	-17	3	-5
CCCCCCCCN1C(=O)N2Cc3cc(F)ccc3C2CS1(=O)=O (stereo not drawn)	/	/	/	2	/
CC1CCCCN1C(=O)c1ccc(CNC(=O)c2cccc(Br)c2)cc1 (stereo not drawn)	/	/	/	-3	/
COc1cccc(NC(=O)Nc2c(-c3ccc(C)cc3)nc3ncccn23)c1	/	/	/	-13	/
CN(C)[C@@H]1CCN(c2ccc3c(c2)O[C@@H]2CCN(C2)S3(=O)=O)C1	/	/	/	-7	/
Cc1nc(C)c(C(=O)N(c2ccccc2F)C(C(=O)NCC2CCCO2)c2ccccc2)s1 (stereo not drawn)	54*	-1	3	-2	-6
COC(=O)[C@]1(C#N)CC(=O)N(CC(C)C)[C@@H]1c1ccccc1	/	/	/	-1	/
O=C(NC1(C(=O)NC2CCCCC2)CCCCC1)c1ccc2c(c1)OCO2	52*	-3	8	1	2
Cc1ccc(N=Nc2c(O)[nH]c3ccc(F)cc23)cc1	-4	5	474*	-5	-2
Cc1ccccc1C(=O)NC1CCCCN(Cc2cccc(Cl)c2)C1=O (stereo not drawn)	/	/	/	1	/
c1ccc(-c2ccc(-c3nc(-c4ccccn4)no3)cc2)cc1	37	81*	-1	12	7
COc1cc(C2C(C#N)=C(N)Oc3n[nH]c(-c4cccs4)c32)cc(OC)c1O (stereo not drawn)	7	1	60*	-3	-2
